Shn3 inh set2 – reduction of Shn3 3'UTR firefly luciferase signal, primary screen, Schnurri-3 inhibitor project, cell-based, Clone20 osteoblasts, set 2 | Clone20 osteoblast Shn3 3'UTR firefly luciferase, 24 h | inhibition, % at 12.5 µM | 360,000 tested, 0.52% active;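 active means mean inhibition of at least 75% with every replicate also reaching 75%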;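 further: 0% = median of neutral control wells and 100% = pilot-screen positive control compound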
697 NFkB inh – inhibitors of PMA/ionomycin-induced NF-kB reporter, 697 cells, primary screen, B-cell NF-kB inhibitor project, cell-based, luminescence, uHTS; 697 B-cell NF-kB luciferase reporter, 16 h; 330,000 tested, 0.33% active; inhibition, % at 4 µM; in the data active means inhibition above about 35%
LMP1 NFkB inh – EBV LMP1-driven NF-kappaB luciferase reporter inhibitors, primary screen, cell-based, luminescence, single point; LMP1-induced NF-kappaB luciferase reporter cells; inhibition, % at 12.5 µM; 350,000 tested, 0.69% active; in the data active means inhibition above about 41%;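 further: 0% = neutral control wells and 100% = reference inhibitor control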
MITF TRPM1 inh – inhibitors of MITF-dependent TRPM1 promoter reporter, primary screen, cell-based, SK-MEL-5, single point, luciferase; SK-MEL-5 TRPM1 promoter luciferase, 24 h; inhibition, % at 12.5 µM; 330,000 tested, 0.83% active;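 active means mean inhibition across replicates of 60% or more, whatever share of single replicates reaches that level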
Jurkat NFkB inh – inhibitors of induced NF-kB luciferase reporter, primary screen, TCR NF-kB activation inhibitor project, cell-based, luminescence, uHTS | Jurkat, PMA/ionomycin-induced NF-kB luciferase reporter | inhibition, % at 4 µM | 330,000 tested, 0.53% active; in the data active means inhibition above about 50%
Gli-Sufu block – Gli-Sufu pathway antagonists, primary screen, luciferase luminescence, Sufu-KO-LIGHT cells, uHTS | Sufu-KO-LIGHT fibroblasts, Gli luciferase reporter luminescence | inhibition, % at 5 µM | 340,000 tested, 0.74% active | AID 588413, 2011;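 active means inhibition above about 55%, limit read from the data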;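 further: 0% = DMSO-treated cells and 100% = wells with medium but no cells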
Gli-Sufu confirm – Gli-SUFU pathway antagonists, confirmation, single concentration, luciferase luminescence, Sufu-KO-LIGHT cells; inhibition, % at 5 µM; 2,500 tested, 40% active; shares compounds with Gli-Sufu block; Gli luciferase reporter;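 active means mean inhibition at 5 µM reaching about 45%, limit read from the data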;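 further: plate controls were DMSO-treated cells for no effect and wells lacking cells for full effect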
Gli cytotox – cytotoxicity in Sufu-KO-LIGHT cells, confirmation, cytotoxicity control for Gli-SUFU antagonist project, cell-based, ATP luminescence, single concentration; cytotoxicity, % at 5 µM; 2,500 tested, 32% active; shares compounds with Gli-Sufu block; AID 651994, 2013;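 active means mean cytotoxicity at 5 µM above about 25%, limit read from the data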;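 further: cells exposed to compound overnight for roughly 16 to 18 hours; plate controls were DMSO wells with cells for no effect and medium without cells for full effect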
Wnt3a counter – Wnt3a reporter signal inhibition, confirmation, counter-screen for Gli-SUFU antagonist project, Wnt-LIGHT cells, luminescence, single concentration | 2,500 tested, 20% active | AID 651995, 2013 | Wnt3a-driven luciferase reporter | shares compounds with Gli-Sufu block | inhibition, % at 6.25 µM;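 active means mean inhibition above about 25%, limit read from the data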
An asterisk follows results filed as active; x = no result shown. Rows were chosen to be rich in hits. Some 2.3% of all compounds tested hit in one or more screens of this group.

SMILES | Shn3 inh set2 | 697 NFkB inh | LMP1 NFkB inh | MITF TRPM1 inh | Jurkat NFkB inh | Gli-Sufu block | Gli-Sufu confirm | Gli cytotox | Wnt3a counter
COc1ccc(NC(=O)CSCC(=O)N2c3ccccc3CCc3ccccc32)cc1 | 0 | 9 | 7 | -5 | 7 | 66* | 15 | 2 | -4
Cc1cc(C)cc(C(=O)N(NC(=O)Nc2ccc(Cl)cc2)C(C)(C)C)c1 | 12 | 18 | 7 | 7 | 5 | 60* | 22 | 10 | -3
CCC(=O)N1CCN(c2ccc(NC(=O)c3cc4ccccc4o3)cc2Cl)CC1 | 53 | -10 | 27 | 52 | 24 | 15 | x | x | x
CCN(CC)c1ccc(/C=N/NC(=S)NC)c(O)c1 | 5 | -19 | 2 | -5 | -40 | 84* | 25 | 21 | -99
O=C(CSc1nnc(Cn2nnc3ccccc32)o1)N(Cc1ccc(Cl)cc1)c1ccccc1 | 81 | -22 | 18 | 10 | 22 | 64* | 63* | 29* | 11
CCc1ccc(-c2nc(CSCC(=O)NCc3ccco3)c(C)o2)cc1 | 46 | x | 19 | 36 | x | 84* | 88* | -2 | 46*
COc1ccc(-c2coc3cc4oc(=O)cc(C)c4cc23)cc1F | 3 | -13 | 19 | 18 | 36 | 9 | x | x | x
CCCCCCCCn1c(=O)c(C(=O)OC)c(N)c2ccccc21 | 54 | -18 | x | x | 17 | 67* | 30 | 12 | 28*
O=C(Nc1ccc(CN2CCOCC2)cc1)c1ccc(Cl)cc1 | -105 | -73 | -39 | -50 | -42 | x | x | x | x
CC(=O)Nc1ccc(S(=O)(=O)N2C3CCCC2CC(NC(=O)C2CCCCC2)C3)cc1 (stereo not drawn) | 16 | -20 | 7 | 3 | -4 | 95* | 15 | 4 | -38
Cc1cnc(C(=O)Nc2ccc(F)cc2)cn1 | -74 | -49 | 6 | -48 | -43 | -61 | x | x | x
CN(C)CCCN(C(=O)c1ccc(S(=O)(=O)N(C)C2CCCCC2)cc1)c1nc2ccc(F)cc2s1 | -1 | -3 | -1 | 30 | -7 | 23 | x | x | x
O=C(NN=Cc1c(O)ccc2ccccc12)C1CC1 | 77 | x | 2 | 49 | x | 5 | x | x | x
COCCNc1nc2c(c(=O)n(C)c(=O)n2C)n1Cc1cccc(C)c1 | 62 | -16 | 16 | 19 | -2 | 61* | 63* | 25* | 24
CN(CC1CCCO1)S(=O)(=O)c1ccc(C(=O)Nc2ccc(S(N)(=O)=O)cc2)cc1 (stereo not drawn) | -3 | -7 | -17 | -53 | 7 | 5 | x | x | x
Cn1c(-c2ccc(F)cc2)cc2onc(-c3c(F)cccc3Cl)c2c1=O | x | -165 | x | x | -9 | -154 | x | x | x
Cc1cnc(C(=O)OC(C(=O)c2ccccc2)c2ccccc2)cn1 (stereo not drawn) | 1 | 20 | -4 | 1 | 11 | 7 | x | x | x
COc1ccc(N2CCN(C(C)C(=O)N3CC(C)OC(C)C3)CC2)cc1 (stereo not drawn) | 5 | 23 | 2 | -8 | -6 | 54 | 13 | 6 | -2

Screening data from PubChem.
